Measurements taken from PubChem BioAssay (NCATS).
Records with an inconclusive call do not appear. A number with no mark means an inactive call. Calls of active or inactive are those of the source. Calls come from the whole dose curve; as a rule, active = well fitted curve in the direction sought with a large enough effect; inconclusive = small, poorly fitted or top-dose-only effect, or another doubt; inactive = no such curve, though single readings can be large; an effect the other way counts as inactive or inconclusive.

Legend:
[1] = qHTS for Inhibitors of the Aldehyde Dehydrogenase Family (ALDH1A2, ALDH1A3, ALDH2, ALDH3A1) (AID 2061307); note: nearly all actives have a fitted effect of over 50% in size; for Potency: test system not described further here; potency is the fitted concentration of half-maximal effect; for activity change, negative = inhibition: % is set by controls: 0 for no effect and ±100 for the full control effect
[2] = target: Aldehyde dehydrogenase, mitochondrial (Homo sapiens) (UniProt P05091); experiment: qHTS for Inhibitors of the Aldehyde Dehydrogenase Family (ALDH2) Primary screen (AID 2061308);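 note: plate controls were vehicle for no effect and reference inhibitor for full effect; nearly all actives have a fitted effect of over 55% in size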
[3] = target: Retinaldehyde dehydrogenase 3 (Homo sapiens) (UniProt P47895); experiment: qHTS for Inhibitors of the Aldehyde Dehydrogenase Family (ALDH1A3) Confirmatory screens (AID 2061311); note: nearly all actives have a fitted effect of over 60% in size; note: potency is the fitted concentration of half-maximal effect; for activity change, negative = inhibition: % is set by controls: 0 for no effect and ±100 for the full control effect
[4] = target: Retinal dehydrogenase 2 (Homo sapiens) (UniProt O94788); experiment: qHTS for Inhibitors of the Aldehyde Dehydrogenase Family (ALDH1A2) Confirmation screens (AID 2061314); note: nearly all actives have a fitted effect of over 65% in size; note: potency is the fitted concentration of half-maximal effect
[5] = target: Retinaldehyde dehydrogenase 3 (Homo sapiens) (UniProt P47895); experiment: qHTS for Inhibitors of the Aldehyde Dehydrogenase Family (ALDH1A3) Primary screen (AID 2061315);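 note: plate controls were DMSO vehicle for no effect and reference inhibitor for full effect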
[6] = target: Aldehyde dehydrogenase 1A1 (Homo sapiens) (UniProt P00352); experiment: qHTS for Inhibitors of the Aldehyde Dehydrogenase Family (ALDH1A1) Confirmatory screens (AID 2061316); note: nearly all actives have a fitted effect of over 65% in size; note: potency is the fitted concentration of half-maximal effect; for activity change, negative = inhibition: % is set by controls: 0 for no effect and ±100 for the full control effect

Row | Compound | Potency [1] | Potency [2] | Potency [3] | Potency [4] | Potency [5] | Potency [6] | activity change, negative = inhibition [3]
1 | Cc1cnc(-c2ccccc2CO)nc1NCC1CCN(c2cccnc2)CC1 | inactive | inactive | inactive | 11.3 µM (active) | inactive |  | 
2 | O=C(Nc1cccc2nn(-c3ccc(F)cc3)cc12)c1ccccn1 | inactive | inactive | inactive | inactive | inactive | 28.3 µM (active) | 
3 | O=C(CSc1nc2ccccc2n1CCc1ccccc1)c1ccc(O)c(O)c1 | 12.7 µM (active) | inactive | 11.3 µM (active) | inactive | inactive | 7.98 µM (active) | 
4 | NC(=O)C1CCN(c2ncc(-c3ccc(Br)cc3)s2)CC1 | 5.65 µM (active) | inactive | 22.4 µM (active) | inactive | inactive | 11.3 µM (active) | 
5 | Cc1ccc(-c2cc(C(=O)Nc3ccc(-c4noc(=O)[nH]4)cc3)c3ccccc3n2)cc1C | 7.08 µM (active) | inactive | 11.2 µM (active) | inactive | inactive | inactive | 
6 | c1ccc(-n2cc(-c3nnc4n3CCCCC4)cn2)cc1 | inactive | inactive | 14.2 µM (active) | 12.7 µM (active) | inactive | inactive | 
7 | O=C1N/C(=C\c2ccco2)C(=O)N1Cc1ccccc1 | 0.798 µM (active) | inactive | 11.3 µM (active) | 12.7 µM (active) | inactive | 3.57 µM (active) | 
8 | COc1ccc(C2Nc3ccccc3C(=O)N2Cc2ccccc2)cc1COc1ccc(C#N)cc1 (stereo not given) | 1.01 µM (active) | inactive | 12.6 µM (active) | 0.896 µM (active) | inactive |  | 
9 | NC(=O)C1CCN(c2ncc(-c3ccc4c(c3)OCO4)s2)CC1 | 5.04 µM (active) | inactive | 17.8 µM (active) | inactive |  | 12.7 µM (active) | 
10 | O=C(Nc1ccc(N2CCOCC2)nc1)c1cccs1 | 25.1 µM (active) | inactive | 22.5 µM (active) | 22.5 µM (active) | inactive | 12.7 µM (active) | 
11 | Cc1cc(C)nc(NC(=S)N2CCN(c3cc4ccccc4cn3)CC2)c1 | inactive | inactive | 6.34 µM (active) | 15.9 µM (active) |  | 5.04 µM (active) | 
12 | Cc1ccccc1Nc1nc(C#N)nc(NC2CCCC2)n1 | 10.1 µM (active) | inactive |  | 12.7 µM (active) | inactive |  | -21.8% [at 0.0073 µM]
13 | CN(C)[S+](=O)([O-])c1ccc(-c2cncc(NC(=O)c3cccs3)c2)cc1 | 2 µM (active) | inactive | 0.562 µM (active) | 6.31 µM (active) | inactive | inactive | 
14 | N#Cc1nc(Nc2cccc([N+](=O)[O-])c2)nc(NC2CCCC2)n1 | 5.62 µM (active) | inactive | 22.4 µM (active) | 6.34 µM (active) | inactive |  | 
15 | COc1ccc(C2Nc3ccccc3C(=O)N2Cc2cccc3ccccc23)cc1COc1ccc(NC(C)=O)cc1 (stereo not given) | 3.55 µM (active) | inactive | 12.6 µM (active) | 22.5 µM (active) | inactive | 4 µM (active) | 
16 | Oc1ccc(CNc2cc(C(F)(F)F)ccn2)c2cccnc12 | 20.1 µM (active) | inactive | 5.65 µM (active) | 7.12 µM (active) |  | 11.3 µM (active) | 
17 | COc1cccc(C2=Nn3c(nnc3-c3ccccc3C)SC2)c1 | 2.51 µM (active) | inactive | 22.4 µM (active) | 17.8 µM (active) | inactive | 10.1 µM (active) | 
18 | O=C1Nc2c(Cl)cccc2/C1=C\c1cc(Cl)c(O)c(Cl)c1 | 1.79 µM (active) | inactive | inactive | 25.2 µM (active) | inactive | 7.12 µM (active) | 
19 | COc1ccc(C2Nc3cccc(OC)c3C(=O)N2Cc2ccccc2)cc1COc1ccc(NC(C)=O)cc1 (stereo not given) | 1.13 µM (active) | inactive | 12.7 µM (active) | 10.1 µM (active) | inactive | 11.3 µM (active) | 
20 | CC(=O)N1CCN(c2ccc(NCc3cccs3)cc2)CC1 | 3.18 µM (active) | inactive | 7.98 µM (active) | 5.65 µM (active) |  | 10.1 µM (active) | 
21 | CN(CC(=O)Nc1cccc(N2CCOCC2)c1)Cc1c(O)ccc2ccccc12 | 5.65 µM (active) | inactive | 12.7 µM (active) | 11.3 µM (active) | inactive | 4 µM (active) | 
22 | O=C(O)c1cccc(-n2cccc2/C=C2/C(=O)N(Cc3ccc(F)cc3)C(=O)N2Cc2ccc(F)cc2)c1 | 14.2 µM (active) | inactive | inactive | inactive | inactive | inactive | 
23 | COC(=O)c1ccc(O)c2ncc(N3CC[C@H](N)C3)cc12 | inactive | inactive | 12.7 µM (active) | inactive | inactive | 11.3 µM (active) | 
